In the library only some 2.1% were active in any assay of this set; here they are far more common.
GSH bead fluor = compound fluoresces at 488/530 nm on GSH beads; GSH beads flow cytometry, compound fluorescence 488/530 nm; hits give high values; fluorescence (KMESF) at 10 µM; 190,000 tested, 0.25% active; AID 1776; in the data active = fluorescence above about 89;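 note: glutathione beads carrying GST-tagged Bcl family fusion proteins plus one bare bead set; values are compound well signal with DMSO vehicle wells as background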
PGE2 EP2 inh = blocks the human prostaglandin E2 receptor EP2. P43116. C6 glioma cells expressing human EP2, cAMP TR-FRET; cells stimulated with saturating PGE2. inhibition, % at 25 µM. 260,000 tested, 0.52% active. AID 1422;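 active = percent inhibition above 40 after rounding to a whole number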;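 note: rat C6 glioma host cells with rolipram phosphodiesterase inhibitor present; the protocol text gives 20 µM as final concentration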
Target sequence (P43116 whole entry, looked up): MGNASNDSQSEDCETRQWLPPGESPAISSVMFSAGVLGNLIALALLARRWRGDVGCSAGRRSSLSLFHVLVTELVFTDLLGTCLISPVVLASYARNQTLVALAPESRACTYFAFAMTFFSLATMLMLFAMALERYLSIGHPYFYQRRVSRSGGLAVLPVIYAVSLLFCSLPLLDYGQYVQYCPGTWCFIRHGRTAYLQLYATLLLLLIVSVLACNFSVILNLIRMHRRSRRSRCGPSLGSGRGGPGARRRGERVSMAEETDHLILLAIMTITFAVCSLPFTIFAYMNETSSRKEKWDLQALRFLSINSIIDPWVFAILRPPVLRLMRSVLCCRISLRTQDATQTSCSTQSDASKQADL
Avidin bead fluor = compound fluoresces at 488/530 nm on avidin beads; fluorescence (KMESF) at 10 µM; AID 1775; compound fluorescence 488/530 nm, flow cytometry; hits give high values; 220,000 tested, 0.38% active; in the data active = fluorescence above about 47
EP2 modulator = modulators of human EP2 prostaglandin E2 receptor; P43116; EP2-expressing cells, cAMP HTRF FRET, PGE2 co-stimulation; induction, % at 25 µM; 260,000 tested, 0.83% active; AID 940;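 active = compounds whose cAMP rise, as percent of the full-agonist control response, exceeds 60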;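 note: rat C6 glioma line stably carrying human EP2 under a CMV promoter; the protocol text gives 20 µM as final concentration; 100% = response of wells given 1 µM PGE2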
HMGR II inh = blocks class II HMG-CoA reductase of Enterococcus faecalis; purified E. faecalis HMGR, NADPH absorbance 340 nm kinetic; inhibition, % at 10 µM; 190,000 tested, 0.41% active; AID 1066;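 active = inhibition above a set limit, the median over all tested compounds plus 3 SD, cut at about 9.5% in these data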;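 note: enzyme runs in reverse so mevalonate oxidation gives rising NADPH absorbance; 0% = complete reaction with DMSO and 100% = background rate lacking mevalonate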
An asterisk follows results filed as active; x = no result shown; + = active, no number; ! = not active in a repeat.

SMILES	GSH bead fluor	PGE2 EP2 inh	Avidin bead fluor	EP2 modulator	HMGR II inh
Cc1cc(C)c(NC(=O)C2CC(=O)N(c3ccc(OC(C)C)cc3)C2)c(C)c1 (stereo unspecified)	x	5.2	x	-30.9	x
CCOc1cccc(/C(O)=C2/C(=O)C(=O)N(Cc3cccnc3)C2c2ccco2)c1 (stereo unspecified)	7	10.2	58*	11.1	-6.3
CC1CCCCC1NC(=O)COn1nnc2ccc(Cl)cc21 (stereo unspecified)	49	17.1	11	-6.3	-0.3
COc1ccc(C(=O)CSc2nnc(-c3ccoc3C)n2Cc2ccco2)cc1	x	10.0	x	12.0	x
CNc1nc2c(c(=O)n(C)c(=O)n2C)n1Cc1ccc(F)cc1	x	11.3	x	-8.1	x
CCN(CC)C(=O)C1(P(=O)(c2ccccc2)c2ccccc2)CCC1	x	9.7	8	21.2	x
O=C(c1ccc(F)cc1)N1CCCC(c2ccccc2)C1 (stereo unspecified)	10	4.3	20	-14.9	13.1*
O=C(O)CCC(=O)NC(c1ccccc1)c1ccccc1	21	6.5	11	37.2	14.0*
O=C(c1ccc(COc2ccc(Cl)cc2)o1)N1N=C(C(F)F)CC1(O)C(F)F (stereo unspecified)	29	5.9	15	-5.5	-4.7
CCSc1nnc(NC(=O)CSc2nc3c(c(=O)n2-c2ccccc2)SCC3)s1	147*	2.4	7	12.1	-3.6
O=C(c1cc2c(ccc3ccccc32)o1)N1CCN(c2ncc(C(F)(F)F)cc2Cl)CC1	277*	17.8	8	-49.0	-5.0
CN1CCC[C@H]1c1cccnc1.O=C(O)c1ccccc1O.O=C([OH2+])c1ccccc1O.O=C([OH2+])c1ccccc1O.[Mn+2]	x	40.3*	x	28.7	x
Cc1cc2nc(-c3ccc(SCC(=O)Nc4ccc5c(c4)OCCO5)nc3)[nH]c2cc1C	11	6.4	53*	-43.0	-6.9
COc1ccc(Br)cc1CNCCSc1nnnn1C	253*	8.2	8	30.8	-0.5
COc1ccc(C(O)CN2CCC(O)(c3ccc(F)cc3)CC2)cc1 (stereo unspecified)	x	4.1	x	-28.1	x
COc1ccc(S(=O)(=O)Nc2cccc(/C=C/C(=O)O)c2)cc1	9	4.4	14	26.3	-6.0
O=C1OC(CC(=O)N2CCCC(c3ncncc3-c3ccncc3)C2)c2ccccc21 (stereo unspecified)	x	x	x	-17.9	x
CCc1ccc(CN(C)CC(=O)Nc2ccc3c(c2)CCC3)cc1	22	5.2	11	-78.9	-6.5
COC(=O)[C@@H]1OC(=O)C2OC23[C@@]1(C)CCC1[C@@]2(C)CCC(=O)C(C)(C)C2C[C@@H](OC(C)=O)[C@]13C (stereo partly specified)	x	14.5	x	32.6	x
COC(=O)c1scc(C)c1N/N=C(\C)c1ccc(F)cc1	44	3.7	4	60.6*	2.9
CC(=O)N1CCN(C(=O)Cn2nc3c(C)cc4cc(C)ccc4n3c2=O)CC1	x	1.8	x	-5.9	x
COc1ccc(C(=O)NCCc2nnc(SCC(=O)Nc3ccccc3F)n2C)cc1	21	0.7	80*	-6.2	-15.0
O=C(Nc1ccc(Cl)cc1)N(Cc1cccnc1)Cc1cc2cc3c(cc2[nH]c1=O)OCCO3	x	12.0	x	5.5	x
Cc1cccc2cc(C#N)c(N3CCCN(S(=O)(=O)c4ccccc4F)CC3)nc12	x	10.3	x	42.0	x
CN(Cc1cc(=O)[nH]c2ccccc12)C(=O)c1ccccc1	271*	x	7	21.2	1.7
SMILES	GSH bead fluor	PGE2 EP2 inh	Avidin bead fluor	EP2 modulator	HMGR II inh
O=C1/C(=C/c2cccnc2)SC(=S)N1CCc1ccccc1	x	12.7	4	14.6	x
CCc1nn(CCC(N)=O)c(=O)c2cc3sc(C)cc3n12	x	x	x	-18.9	x
CCCC1=C(C(=O)OCC)C(c2ccco2)C(C#N)=C(N)O1 (stereo unspecified)	21	6.8	4	15.2	2.9
CC1=CN2C(=N)/C(=C/c3ccco3)C(=O)N=C2S1	16	9.3	16	5.1	0.9
CC(C)NCC(O)c1ccc(O)c(O)c1 (stereo unspecified)	x	11.6	x	76.4*	x
COC(=O)c1[nH]c(C)c(/C(O)=C2\C(=O)C(=O)N(CCN3CCOCC3)C2c2cccs2)c1C (stereo unspecified)	12	8.2	26	36.5	-1.2
CC(C)C(=O)c1cc2c(cc1NC(=O)c1cccs1)OCCO2	15	2.1	33	64.8*	-1.7
CCc1nnc(SCc2ccc(C(=O)OC)o2)n1N	258*	10.4	7	23.1	-1.8
N#Cc1nc2c(-c3nc4ccccc4s3)c(N)n(CC3CCCO3)c2nc1C#N (stereo unspecified)	x	20.6	x	-9.7	x
CCOc1ccc2c(c1)n(CO)c(=S)n2CO	25	4.4	104*	-2.6	-7.6
COC(=O)c1ccc(NC(=O)CSc2nnc(-c3ccncc3)n2-c2ccc(OC)cc2)cc1	x	14.7	x	9.8	x
COC1=CC(=O)C(O)=C/C1=C\C=C\c1ccccc1	x	111.5*	x	-31.9	x
NC[C@H](O)c1ccc(O)c(O)c1	x	17.3	x	71.8*	x
CSc1nc(=S)c2[nH]c(=S)[nH]c2[nH]1	x	44.5*	5	23.6	x
CCOC(=O)c1c(NC(=O)Nc2ccccc2)sc(C)c1C	24	9.7	11	62.1*	2.7
CCOc1ccc(N=c2oc3c(OC)cccc3cc2C(=O)Nc2nccs2)cc1	x	16.2	x	-59.9	x
CCOC(=O)c1ccc2c(c1)nc(SCC(=O)c1ccco1)n2CC	255*	13.6	5	-21.3	-2.5
Cc1cc(-c2cncnc2C2CCCN(S(=O)(=O)c3ccc4c(c3)OCCO4)C2)on1 (stereo unspecified)	x	x	x	18.1	x
CCOC(=O)c1cnc2c(C)c(Cl)ccc2c1NCCO	x	9.1	x	-73.9	x
O=C(CSc1ncccn1)Nc1ncc(Cc2ccc(Br)cc2)s1	x	7.4	x	-7.8	x
COC(=O)C(C)Sc1nc(N(C)C)nc(N2CCOCC2)n1 (stereo unspecified)	x	5.8	x	-0.2	x
O=C(NCC1CC1)c1ccc(Nc2nc3ccc(Br)cc3[nH]2)cc1	24	74.2*	30	-44.5	-1.3
CCOCCCNc1c(C(C)=O)nnn1-c1ccc(F)cc1	x	x	x	-7.5	x
COc1ccccc1C(=O)Nc1nnc(SCC(=O)Nc2ccc3c(c2)oc2ccccc23)s1	811*	10.5	14	-1.9	-4.8
COc1ccc(N(C(=O)c2ccco2)C(C(=O)NC2CCCC2)c2ccc(N(C)C)cc2)cc1 (stereo unspecified)	37	12.5	13	33.2	-0.5
SMILES	GSH bead fluor	PGE2 EP2 inh	Avidin bead fluor	EP2 modulator	HMGR II inh
CCNc1ccc(S(=O)(=O)C(F)(F)F)cc1NC(=O)C12CCC(CC1)C2	27	76.0*	13	-4.0	-0.3
C=CCn1c(O)c(C(c2ccccn2)c2c(O)n(CC=C)c(=S)[nH]c2=O)c(=O)[nH]c1=S	x	5.1	x	-4.5	x
Cc1cc(=O)oc2cc(OCC(=O)N3CCOCC3)ccc12	122*	9.3	2	-6.6	-3.5
CS(=O)(=O)Nc1ccc(Cc2ccc(NS(C)(=O)=O)cc2)cc1	24	4.9	11	2.6	-1.5
CC(=O)c1cccc(NC(=O)CSc2nnc3c4c5c(sc4nc(C(C)C)n23)CCCC5)c1	x	7.6	x	-54.5	x
O=C(O)C1CC=CCC1C(=O)NCc1ccc2c(c1)OCO2 (stereo unspecified)	102*	9.1	4	21.8	-3.0
CC(C)(C)C(=O)CN1CCC2(CC1)NC(=O)c1ccccc1O2	x	x	x	3.7	x

High-throughput results: PubChem, several laboratories
